PubChem BioAssay (Tox21)
Inconclusive results are not listed. Calls of active or inactive are those of the source. Unless noted, calls follow the shape of the dose curve; as a rule, active = well fitted curve in the direction sought with a large enough effect in the repeat runs; inconclusive = weak or mixed curves; inactive = no such curve, though single readings can be large; an effect the other way counts as inactive or inconclusive.

Columns and labels:
[1] = qHTS assay to identify small molecule antagonists of the estrogen receptor alpha (ER-alpha) signaling pathway using the BG1 cell line in the presence of 0.1 nM 17-beta-estradiol - cell viability counter screen (AID 1259241); also: nearly all actives have a fitted effect of over 40% in size
Summary of the method: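 Viability in VM7Luc4E2 cells after 22 hr compound exposure under 0.1 nM 17beta-estradiol stimulation, by CellTiter-Fluor.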

[2] = qHTS assay to identify small molecule antagonists of the androgen receptor (AR) signaling pathway using the MDA cell line in the presence of 0.5 nM R1881 - cell viability counter screen (AID 1259242); also: nearly all actives have a fitted effect of over 45% in size
Summary of the method: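 Live-cell protease activity was measured by CellTiter-Fluor fluorescence after 30 min. Before that, MDA-kb2 MMTV-luciferase cells had 16 hr at 37C without CO2, exposed to test compounds and 0.5 nM R1881 final.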

[3] = target: Estrogen receptor (Homo sapiens) (UniProt P03372); assay: qHTS assay to identify small molecule antagonists of the estrogen receptor alpha (ER-alpha) signaling pathway using the BG1 cell line in the presence of 0.1 nM 17-beta-estradiol (AID 1259244); also: nearly all actives have a fitted effect of over 50% in size
Estrogen receptor (Homo sapiens), sequence (P03372 whole entry, looked up): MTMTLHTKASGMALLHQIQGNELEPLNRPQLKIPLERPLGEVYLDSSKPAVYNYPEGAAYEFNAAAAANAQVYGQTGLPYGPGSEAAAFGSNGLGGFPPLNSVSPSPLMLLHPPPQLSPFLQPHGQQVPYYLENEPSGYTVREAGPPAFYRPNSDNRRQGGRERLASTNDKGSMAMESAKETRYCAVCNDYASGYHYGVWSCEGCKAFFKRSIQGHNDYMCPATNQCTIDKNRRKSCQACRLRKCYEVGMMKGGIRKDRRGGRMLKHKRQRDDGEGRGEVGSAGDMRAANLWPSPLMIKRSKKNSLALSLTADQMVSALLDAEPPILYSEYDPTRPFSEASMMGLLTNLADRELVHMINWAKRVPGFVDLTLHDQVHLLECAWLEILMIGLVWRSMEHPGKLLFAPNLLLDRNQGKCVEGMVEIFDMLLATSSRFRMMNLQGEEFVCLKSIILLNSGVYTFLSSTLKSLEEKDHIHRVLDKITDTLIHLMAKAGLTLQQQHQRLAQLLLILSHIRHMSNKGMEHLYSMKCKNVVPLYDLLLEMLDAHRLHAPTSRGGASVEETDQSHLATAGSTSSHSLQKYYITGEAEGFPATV
Summary of the method: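 Luciferase luminescence (ONE-Glo, 30 min at room temperature) was read after 22 hr at 37C exposure to compounds plus 17beta-estradiol at 0.1 nM final. Cells were VM7Luc4E2 with endogenous ER-alpha and an ERE-driven luciferase, pre-cultured 5 days in hormone-depleted medium.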

[4] = qHTS assay to identify small molecule phospholipidosis (PLD) inducers (AID 1259344; active = well fitted curve in the direction sought with a large enough effect; an effect the other way counts as inactive or inconclusive)
Summary of the method: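 Image-based: LipidTOX Red pit count/intensity per well and per cell; HepG2, 24 h compound at 37 C, PFA fixation, Hoechst counterstain.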

[5] = qHTS assay to identify small molecule HDAC inhibitors (AID 1259364); also: top concentration of the series differs between compounds; nearly all actives have a fitted effect of over 45% in size
Summary of the method: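 Luminescence read after 30 min room-temperature HDAC-Glo incubation measures cellular class I/II HDAC activity. Compounds were applied for 2 hr at 37 C to HCT-116 wild-type cells seeded the day before.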

[6] = qHTS assay to identify small molecule HDAC inhibitors - cell viability counter screen (AID 1259365); also: series mostly up to about 92 µM; nearly all actives have a fitted effect of over 50% in size
Summary of the method: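 Cytotoxicity was gauged in wild-type HCT-116 cells after a brief 2hr treatment with DMSO-dissolved compounds at 37C and 5% CO2, using CellTiter-Glo luminescence developed for 30min at room temperature.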

[7] = qHTS assay to identify small molecule agonists of the sonic hedgehog signaling (Shh) pathway - cell viability counter screen (AID 1259366); also: nearly all actives have a fitted effect of over 50% in size; also: potency is read from the fitted curve at half-maximal effect
Summary of the method: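 Stable Gli1-Luc NIH/3T3 clone, 2,000 cells/well. Compound exposure 24hr at 37C. Read-out: CellTiter-Fluor fluorescence.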

[8] = qHTS assay to identify small molecule agonists of the sonic hedgehog signaling (Shh) pathway (AID 1259368; calls by dose curve;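 also: NIH/3T3-derived 3T3Gli1-Luc cells carrying a stable Gli1-driven firefly luciferase reporter; series mostly up to about 92 µM; nearly all actives have a fitted effect of over 15% in size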)
Summary of the method: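 Luminescence was read after 30 min at room temperature with luciferase reagent. Before that, 3T3Gli1-Luc cells (NIH/3T3 clone, stable Gli1-Luc reporter; 2,000/well) were exposed to compounds for 24 hr at 37C, 5% CO2, compounds being added 4 hr post-plating.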

[9] = qHTS assay to identify small molecule antagonists of the sonic hedgehog signaling (Shh) pathway (AID 1259369; calls by dose curve; also: nearly all actives have a fitted effect of over 45% in size; also: potency is read from the fitted curve at half-maximal effect)
Summary of the method: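 Antagonist mode: compound added to 3T3 Gli1-Luc cells followed by conditioned-medium stimulation, 24 h at 37 C, 5% CO2. Inhibition taken as loss of Gli1-driven luciferase luminescence.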

[10] = qHTS assay to identify small molecule antagonists of the estrogen receptor beta (ER-beta) signaling pathway - cell viability counter screen (AID 1259382); also: series mostly up to about 92 µM; nearly all actives have a fitted effect of over 55% in size
Summary of the method: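 Cytotoxicity was measured in the same wells by CellTiter-Glo luminescence after 30 min at room temperature. Cells were ER-beta-bla HEK293T in charcoal-stripped serum, given compound together with 1 nM E2 and incubated 16 h at 37C.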

[11] = target: Estrogen receptor (Homo sapiens) (UniProt P03372); assay: qHTS assay to identify small molecule agonists of the estrogen receptor alpha (ER-alpha) signaling pathway in the presence of an antagonist (AID 1259383; calls by dose curve; also: top concentration of the series differs between compounds; nearly all actives have a fitted effect of over 15% in size)
Summary of the method: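 Agonist-mode confirmation run in the presence of 10.0nM (final) ICI-182,780 antagonist. The reporter was ERE-driven luciferase in VM7Luc4E2 cells, grown in charcoal-stripped serum. Cells were exposed to 15-concentration compound series for 22hr, then ONE-Glo luminescence was read.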

[12] = qHTS assay to identify small molecule agonists or antagonists of the thyroid stimulating hormone receptor (TSHR) signaling pathway - wild type cell line counter screen (AID 1259384; calls by dose curve)
Summary of the method: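 Wild-type Hek293 cells, 800/well, 18 h at 37C, then compound with Ro20-1724 for 30 min RT. cAMP by HTRF (cAMP-d2/anti-cAMP cryptate), 1 h RT, fluorescence read. 15 concentrations, triplicates.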

[13] = target: Thyrotropin receptor (Homo sapiens) (UniProt P16473); assay: qHTS assay to identify small molecule antagonists of the thyroid stimulating hormone receptor (TSHR) signaling pathway (AID 1259385; calls by dose curve; also: nearly all actives have a fitted effect of over 20% in size)
Thyrotropin receptor (Homo sapiens), sequence (P16473 whole entry, looked up): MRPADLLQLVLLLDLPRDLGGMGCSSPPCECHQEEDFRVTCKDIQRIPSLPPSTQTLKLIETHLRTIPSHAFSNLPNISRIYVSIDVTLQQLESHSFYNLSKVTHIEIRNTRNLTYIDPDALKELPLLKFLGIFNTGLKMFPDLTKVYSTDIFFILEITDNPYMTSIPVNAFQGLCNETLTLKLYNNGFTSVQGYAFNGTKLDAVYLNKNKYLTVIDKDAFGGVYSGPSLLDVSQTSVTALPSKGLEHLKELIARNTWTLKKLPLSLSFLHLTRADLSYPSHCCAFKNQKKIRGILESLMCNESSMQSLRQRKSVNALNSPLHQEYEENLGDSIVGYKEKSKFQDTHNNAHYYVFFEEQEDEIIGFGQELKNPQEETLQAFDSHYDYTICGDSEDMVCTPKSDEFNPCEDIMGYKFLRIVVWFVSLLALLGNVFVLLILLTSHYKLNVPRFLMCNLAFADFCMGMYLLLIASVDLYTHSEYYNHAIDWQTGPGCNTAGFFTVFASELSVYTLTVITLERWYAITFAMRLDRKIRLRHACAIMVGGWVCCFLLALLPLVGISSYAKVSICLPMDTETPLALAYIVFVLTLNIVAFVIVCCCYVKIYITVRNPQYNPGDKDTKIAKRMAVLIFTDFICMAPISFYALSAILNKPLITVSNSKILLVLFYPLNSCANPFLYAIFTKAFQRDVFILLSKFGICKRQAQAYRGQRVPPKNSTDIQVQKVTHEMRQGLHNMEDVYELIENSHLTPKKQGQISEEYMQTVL
Summary of the method: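 TSHR-HEK293 cells (800/well) plated 18 h, then compounds with Ro20-1724 and TSH at 1.5 ng/mL final, 30 min at room temperature. cAMP quantified by HTRF (cAMP-d2/anti-cAMP-cryptate, 1 h); 15 concentrations in triplicate.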

[14] = qHTS assay to identify small molecule antagonists of the sonic hedgehog signaling (Shh) pathway - cell viability counter screen (AID 1259367); also: nearly all actives have a fitted effect of over 55% in size; also: potency is read from the fitted curve at half-maximal effect
Summary of the method: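 Tox21 library chemicals were tested on a Gli1-Luc NIH/3T3 clone (2,000 cells/well) stimulated by conditioned medium; viability was quantified as fluorescence from CellTiter-Fluor reagent added at 23 hr.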

[15] = qHTS assay to identify small molecule agonists of the androgen receptor (AR) signaling pathway in the presence of an antagonist - cell viability counter screen (AID 1259379);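 also: MDA-kb2 human breast cancer cells carrying an MMTV luciferase reporter; series mostly up to about 92 µM; nearly all actives have a fitted effect of over 25% in size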
Summary of the method: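 Cytotoxicity counter-screen run in the same wells as the nilutamide-challenged (3.0 µM final) AR agonist assay in MDA-kb2 cells. Compounds tested at 15 concentrations for 16 h, 37 °C without CO2; CellTiter-Fluor fluorescence read.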

[16] = qHTS assay to identify small molecule agonists of the estrogen receptor beta (ER-beta) signaling pathway - cell viability counter screen (AID 1259380); also: nearly all actives have a fitted effect of over 30% in size; also: potency is read from the fitted curve at half-maximal effect
Summary of the method: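 Cell viability counter screen: CellTiter-Glo luminescence (30 min, room temperature) measured in the same wells as the beta-lactamase readout, after 16 hr compound exposure at 37C of ER-beta-bla HEK293T cells in 2% charcoal-stripped FBS medium.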

[17] = target: Androgen receptor (Homo sapiens) (UniProt P10275); assay: qHTS assay to identify small molecule agonists of the androgen receptor (AR) signaling pathway in the presence of an antagonist (AID 1259381; calls by dose curve; also: potency is read from the fitted curve at half-maximal effect; nearly all actives have a fitted effect of over 15% in size)
Androgen receptor (Homo sapiens), sequence (P10275 whole entry, looked up): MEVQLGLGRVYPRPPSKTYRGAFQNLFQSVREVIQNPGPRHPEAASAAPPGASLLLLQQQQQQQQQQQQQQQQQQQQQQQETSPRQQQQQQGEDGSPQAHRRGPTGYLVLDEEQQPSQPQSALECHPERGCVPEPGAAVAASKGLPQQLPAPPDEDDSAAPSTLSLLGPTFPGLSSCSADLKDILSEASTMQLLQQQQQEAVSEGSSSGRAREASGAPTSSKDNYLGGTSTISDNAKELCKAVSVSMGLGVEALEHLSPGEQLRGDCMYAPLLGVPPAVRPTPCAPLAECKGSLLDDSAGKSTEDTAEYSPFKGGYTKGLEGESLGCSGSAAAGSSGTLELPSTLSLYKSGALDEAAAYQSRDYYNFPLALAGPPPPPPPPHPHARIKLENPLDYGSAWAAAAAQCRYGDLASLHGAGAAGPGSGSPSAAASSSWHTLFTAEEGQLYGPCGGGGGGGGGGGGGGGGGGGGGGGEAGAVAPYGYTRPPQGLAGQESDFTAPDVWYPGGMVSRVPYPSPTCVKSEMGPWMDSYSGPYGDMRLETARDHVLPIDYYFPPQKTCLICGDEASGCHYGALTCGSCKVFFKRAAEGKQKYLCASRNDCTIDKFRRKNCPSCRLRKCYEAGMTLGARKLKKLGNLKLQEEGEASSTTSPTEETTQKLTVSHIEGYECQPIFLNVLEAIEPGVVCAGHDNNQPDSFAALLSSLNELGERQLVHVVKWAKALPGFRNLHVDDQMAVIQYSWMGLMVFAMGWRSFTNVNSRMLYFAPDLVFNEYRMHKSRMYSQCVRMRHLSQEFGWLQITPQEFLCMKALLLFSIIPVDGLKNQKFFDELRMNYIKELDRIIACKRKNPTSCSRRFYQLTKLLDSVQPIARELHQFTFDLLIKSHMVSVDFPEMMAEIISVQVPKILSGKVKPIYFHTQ
Summary of the method: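 Agonist-mode confirmation run against 3.0 uM final nilutamide: compounds titrated at 15 concentrations onto MDA-kb2 MMTV-luciferase reporter cells. Luminescence measured with ONE-Glo following 16 hr incubation, 37C, 0% CO2.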

[18] = target: Estrogen receptor beta (Homo sapiens) (UniProt Q92731); assay: qHTS assay to identify small molecule antagonists of the estrogen receptor beta (ER-beta) signaling pathway (AID 1259378; active = well fitted inhibition curve with a large enough effect in the signal ratio in the repeat runs, not every such curve was filed as active; the % refers to the signal ratio; also: potency is read from the fitted curve at half-maximal effect)
Estrogen receptor beta (Homo sapiens), sequence (Q92731 whole entry, looked up): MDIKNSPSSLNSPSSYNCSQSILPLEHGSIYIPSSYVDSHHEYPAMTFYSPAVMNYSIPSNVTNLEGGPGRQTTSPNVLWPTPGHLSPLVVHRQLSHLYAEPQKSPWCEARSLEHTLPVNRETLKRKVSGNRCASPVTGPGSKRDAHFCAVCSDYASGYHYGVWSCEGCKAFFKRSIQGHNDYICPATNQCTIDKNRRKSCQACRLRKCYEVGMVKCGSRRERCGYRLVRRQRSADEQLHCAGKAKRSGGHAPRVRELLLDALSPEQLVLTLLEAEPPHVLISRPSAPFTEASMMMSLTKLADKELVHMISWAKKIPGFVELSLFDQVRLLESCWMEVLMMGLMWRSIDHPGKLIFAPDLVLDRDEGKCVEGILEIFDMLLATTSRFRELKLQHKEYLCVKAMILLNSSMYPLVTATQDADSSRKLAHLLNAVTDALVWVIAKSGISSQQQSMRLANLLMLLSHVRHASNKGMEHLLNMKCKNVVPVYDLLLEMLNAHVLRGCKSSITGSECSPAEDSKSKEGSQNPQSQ
Summary of the method: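 ER-beta-UAS-bla HEK293T cells in 2% charcoal-stripped FBS medium treated with compound plus 1nM final 17-beta-estradiol for 16 hr at 37C. Beta-lactamase reporter read by FRET substrate fluorescence after 2 hours at room temperature.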

[19] = target: Estrogen receptor beta (Homo sapiens) (UniProt Q92731); assay: qHTS assay to identify small molecule agonists of the estrogen receptor beta (ER-beta) signaling pathway (AID 1259377; active = well fitted activation curve with a large enough effect in the signal ratio in the repeat runs, not every such curve was filed as active; the % refers to the signal ratio)
Summary of the method: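 Measured by fluorescence intensity from a B/G FRET beta-lactamase substrate (2 h, room temperature) in ER-beta-UAS-bla HEK293T cells treated with DMSO-dissolved compounds for 16 hr at 37C and 5% CO2.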

Measured: Potency

C[C@H](CCC(=O)O)[C@H]1CC[C@H]2[C@@H]3[C@H](O)C[C@@H]4C[C@H](O)CC[C@]4(C)[C@H]3CC[C@]12C
not listed: [14] | [15] | [16] | [17] | [18] | [19]
inactive: all other assays above

Nc1ccc(C(=O)Nc2ccccc2N)cc1
active: [16] 0.841 µM | [17] 5.96 µM
not listed: [5] | [10] | [18] | [19]
inactive: all other assays above

C=CCCCCCC
active: [9] 58.9 µM
not listed: [4] | [17] | [19]
inactive: all other assays above

COc1ccc2[nH]c(S(=O)Cc3ncc(C)c(OC)c3C)nc2n1 (stereo not drawn)
not listed: [12] | [13] | [15] | [17] | [18] | [19]
inactive: all other assays above

Cc1ccc(C(C)c2ccc(C)c(C)c2)cc1C
not listed: [4] | [13] | [17] | [19]
inactive: all other assays above

CCN(CC)CCNC(C(=O)OCCC(C)C)c1ccccc1 (stereo not drawn)
not listed: [16] | [17] | [19]
inactive: all other assays above

CCC(=O)OC(C)(C)C1CC=C(C)CC1 (stereo not drawn)
not listed: [4] | [12] | [17]
inactive: all other assays above

C=CC(=O)OCC(C)OCC(C)OCC(C)OC(=O)C=C (stereo not drawn)
active: [7] 24.3 µM | [14] 48.6 µM | [9] 9.69 µM | [18] 61.1 µM
not listed: [4] | [12] | [13] | [15] | [16] | [17]
inactive: all other assays above

CCCC(C)C
active: [16] 61.8 µM
not listed: [4] | [17] | [19]
inactive: all other assays above
